The full list was thinned out, with hits kept by preference.
Shiga toxin inh: blocks Shiga toxin action in Vero cells. Vero cells, Shiga toxin protein synthesis inhibition reporter. inhibition, % at 38.7 µM. actives 9.2% (n = 290,000). AID 2315; in the data active means inhibition mostly above about 28%, no sharp cut-off; inactive means mostly below about 43%
Sm TGR block: inhibitors of Schistosoma mansoni thioredoxin glutathione reductase | Q962Y6 | AID 485364 | Potency, µM (top dose mostly 114 µM), actives largely listed as inhibitors | actives 3% (n = 360,000) | purified TGR, DTNB reduction, TNB absorbance 405 nm; further: nearly all actives have a fitted effect of over 60% in size
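TGR 20 nM + NADPH 100 uM (dispensed conc.), cpd preinc 15 min RT; start with NADPH (500 uM addition) then DTNB (15 mM addition). Kinetic TNB absorbance, 405 nm filter. Four-parameter Hill fit across titration.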
Cycloheximide cs: counter-screen hit for Shiga toxin inhibitors, cycloheximide. cell reporter, cycloheximide protein synthesis inhibition counterscreen. max response, %. actives 12% (n = 300,000). AID 2314; in the data active means max response mostly above about 13%, no sharp cut-off; inactive means mostly below about 14%; further: read at 38.3 µM for the half of the compounds with a filed dose
Giardia FBPA inh: Giardia lamblia aldolase inhibition. A8B2U2. purified Giardia FBPA. Potency, µM (titrated, usually from 59.6 µM), actives largely listed as inhibitors. actives 0.71% (n = 290,000). AID 2451; further: nearly all actives have a fitted effect of over 55% in size
Target sequence (A8B2U2 whole entry, looked up): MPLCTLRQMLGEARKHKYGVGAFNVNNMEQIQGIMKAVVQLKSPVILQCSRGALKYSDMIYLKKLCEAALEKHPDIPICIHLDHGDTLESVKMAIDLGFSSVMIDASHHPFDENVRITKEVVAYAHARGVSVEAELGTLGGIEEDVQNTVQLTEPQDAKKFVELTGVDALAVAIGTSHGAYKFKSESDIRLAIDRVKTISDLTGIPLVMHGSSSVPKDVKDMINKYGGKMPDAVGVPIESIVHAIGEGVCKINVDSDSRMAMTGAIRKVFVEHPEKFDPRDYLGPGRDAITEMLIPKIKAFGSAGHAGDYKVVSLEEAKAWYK
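Giardia FBPA (40 nM reagent) was preincubated 10 min at RT with compound (up to 57.5 uM final), then substrate plus GAPDH/TPI/NAD/arsenate coupling system with diaphorase/resazurin was added; resorufin fluorescence (525/598 nm) was read after 20 min.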
LmPK inh: inhibitors of Leishmania mexicana pyruvate kinase | Q27686 | purified LmPK, Kinase-Glo ATP luminescence, 1 h | Potency, µM (top dose mostly 57.5 µM), actives largely listed as inhibitors | actives 0.37% (n = 290,000) | AID 1721
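In 50 mM imidazole pH 7.2 with 7 mM MgCl2, LmPK (0.1 nM) turned over PEP (0.5 mM) and ADP (0.1 mM) for 1 h at room temperature. Luciferase read-out of ATP.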
Tb PYK inh: T. brucei pyruvate kinase inhibition; TbPYK enzyme, Kinase-Glo Plus ATP luminescence, 45 min; AID 624173; Q57TT1; Potency, µM (doses to about 76.8 µM), most hits filed as inhibitors; actives 0.12% (n = 410,000); further: nearly all actives have a fitted effect of over 50% in size
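ADP (130 uM final) triggers the TbPYK reaction after compound addition; incubation is 45 min at room temperature. Kinase-Glo Plus is then added and luminescence imaged. Normalized data are fitted to concentration-effect curves.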
Large screens that a line does not name were inactive. Unless noted, the call rests on the fitted dose curve; in most records, active means well fitted curve in the direction sought with a large enough effect; inconclusive means small, poorly fitted or top-dose-only effect, or another doubt; inactive means no such curve, though single readings can be large; an effect the other way counts as inactive or inconclusive.

CC(C(=O)O)N1C(=O)C2C3c4ccccc4C(c4ccccc43)[C@@H]2C1=O (stereo partly drawn)	none
CC(C)(C)c1ccc(C2=NC(=O)C(CC(=O)O)S2)cc1 (stereo not drawn)	Cycloheximide cs 13
O=[N+]([O-])c1ccc(-c2cc(-c3ccc(Cl)cc3)n[nH]2)cc1	Shiga toxin inh 39.5, Tb PYK inh inconclusive
NS(=O)(=O)c1ccc(-c2ccc(/C=C3\C(=O)Nc4ccccc43)o2)cc1	none (no result: Tb PYK inh)
CCOc1ccccc1CNC(=O)c1sc2ncccc2c1-n1cccc1	none (no result: Shiga toxin inh, Cycloheximide cs, Giardia FBPA inh, LmPK inh)
O=C(Nc1nc2ccccc2s1)c1ccccc1	Shiga toxin inh 91, Cycloheximide cs 28
O=C(CS(=O)(=O)c1ccc(Cl)cc1)Nc1nc2ccc(Br)cc2s1	none (no result: Shiga toxin inh, Cycloheximide cs, Giardia FBPA inh, LmPK inh)
Cc1ccc2scc(N3CCN(C)CC3)c(=O)c2c1	Shiga toxin inh 82.8, Cycloheximide cs 47.8 (no result: Giardia FBPA inh, LmPK inh)
CCOC(=O)c1cccc(COC(=O)c2cccc(-c3nnc(-c4ccccc4)o3)c2)c1	Shiga toxin inh 78, Cycloheximide cs 46
O=C(N/N=C/c1ccc(N2CCOCC2)cc1)c1ccccn1	Shiga toxin inh 51, Cycloheximide cs 27, LmPK inh inconclusive
COc1ccc(CCn2c(NCc3ccco3)nc3c2c(=O)[nH]c(=O)n3C)cc1	none
CC(C)CN1C(=O)CC(Sc2ccccc2C(=O)O)C1=O (stereo not drawn)	Sm TGR block inconclusive
Cc1ccc(-c2csc(-c3nc(-c4ccc(Br)s4)cs3)n2)cc1	none (no result: Shiga toxin inh, Cycloheximide cs, Giardia FBPA inh, LmPK inh)
Cc1ccc(-c2cc(-c3ccccc3[N+](=O)[O-])[nH]n2)c(O)c1	Shiga toxin inh 75.4, Cycloheximide cs 31.0
N#Cc1nc(-c2cccc3ccccc23)oc1NCCN1CCOCC1	Cycloheximide cs 15
O=C(O)CNS(=O)(=O)c1cccc(Cl)c1	none
C#CCOCCOCCOCCNc1nc(N2CCN(C(=O)[C@H](CCC(=O)O)n3cc(C(N)CO)nn3)CC2)nc(N2CCN(C(=O)[C@H](Cc3ccc(O)cc3)n3cc(C(N)CC(C)C)nn3)CC2)n1 (stereo partly drawn)	Sm TGR block 10µM (no result: Tb PYK inh)
O=S(=O)(NCCS(=O)(=O)N1CCN(c2cccc(Cl)c2)CC1)c1ccc(F)cc1	none (no result: Shiga toxin inh, Cycloheximide cs, Giardia FBPA inh, LmPK inh)
O=C(Oc1cccc2cccnc12)c1ccc2c(c1)OCCO2	Shiga toxin inh 84, Cycloheximide cs 70
Cc1cn(CC(=O)NCc2ccc(N(C)C)cc2)c(=O)[nH]c1=O	none (no result: Shiga toxin inh, Sm TGR block, Cycloheximide cs, Giardia FBPA inh, LmPK inh)
NC(=S)NS(=O)(=O)c1ccc(N)cc1	none (no result: Shiga toxin inh, Sm TGR block, Cycloheximide cs, Giardia FBPA inh, LmPK inh)
CCCCN(C)C/C(O)=C(\C#N)c1nc(-c2ccccc2)cs1	Shiga toxin inh 33
O=C1CC(N2CCN(c3ccc(C(=O)c4ccc(F)cc4)cc3)CC2)C(=O)N1 (stereo not drawn)	Cycloheximide cs 18
COc1ccc(/C=N/N2CCN(c3ccccc3OC)CC2)cc1Br	Cycloheximide cs 30 (no result: Shiga toxin inh)
CCCc1cnc2c(c1SCC(=O)Nc1ccc(C)c(Cl)c1)c(=O)n(C)c(=O)n2C	none (no result: Shiga toxin inh, Cycloheximide cs, Giardia FBPA inh, LmPK inh)
CC(C)NC(=O)NC(=O)COc1ccc(Br)cc1Br	Shiga toxin inh 75, Cycloheximide cs 130
CC(=O)OCC1=C(C(=O)O)N2C(=O)C(NC(=O)c3ccc(COc4ccc(Cl)cc4)o3)C2SC1 (stereo not drawn)	Sm TGR block 22µM
COc1ccc(-n2c(C)nc3cc(C(=O)NC4CCCCCC4)ccc32)cc1	none (no result: Shiga toxin inh, Cycloheximide cs, Giardia FBPA inh, LmPK inh)
COc1ccc(-c2nnc(SCC(=O)c3ccc[nH]3)o2)cc1	Shiga toxin inh 151, Cycloheximide cs 36
COc1ccc(C(=O)O/N=C(/C)c2cccs2)cc1	Shiga toxin inh 60.8, Cycloheximide cs 34.4, LmPK inh 3.55µM, Tb PYK inh 25.1µM
COc1ccc(S(=O)(=O)N2CCOCC2)cc1NC(=O)CN1C(=O)NC2(CCC(C)CC2)C1=O (stereo not drawn)	none (no result: Shiga toxin inh, Sm TGR block, Cycloheximide cs, Giardia FBPA inh, LmPK inh)
COc1cccc(-c2nnc(SCC(N)=O)n2-c2ccc(Cl)cc2)c1	none
CCOC(=O)C1(CCc2ccccc2)CCN(C2Cc3ccccc3C2)CC1	Shiga toxin inh 76, Cycloheximide cs 27
N#C/C(=C(/O)CN1CCCCC1)c1nc(-c2ccc(Cl)cc2)cs1	Shiga toxin inh 50, Cycloheximide cs 18
Cc1nc2cccnc2n1C1CCN(S(=O)(=O)N(C)C)CC1	none (no result: Shiga toxin inh, Cycloheximide cs, Giardia FBPA inh, LmPK inh)
O=C(COC(=O)c1n[nH]c2ccccc12)NCCc1ccccc1	none (no result: Shiga toxin inh, Sm TGR block, Cycloheximide cs, Giardia FBPA inh, LmPK inh)
CC(=O)Nc1ccc2c(c1)[nH]c(=O)c1ccccc12	none (no result: Shiga toxin inh, Sm TGR block, Cycloheximide cs, Giardia FBPA inh, LmPK inh)
COc1cccc(CNC(=O)C2CCN(c3nnc(-n4c(C)ccc4C)s3)CC2)c1	Sm TGR block inconclusive (no result: Shiga toxin inh, Cycloheximide cs, Giardia FBPA inh, LmPK inh)

Assay outcomes from PubChem.
